Reference: PubChem BioAssay AID1159580 (chemical genetic matrix, 2015)
“And” between values parts separate entries of the source, which are not always exact repeats. Equal values may be shown once. Among all 5,500 compounds or so, about 2,000 (36%) were called active. Roughly 18% stayed inconclusive and do not appear here. The list shows a part of the results. A number with no mark means an inactive call. Rule as the data show it: active = normalized growth mostly below about 0.91 (no sharp cut-off); inconclusive = no clear call, values can overlap the other calls; inactive = mostly above about 0.92.

Assay: chemical genetic growth profiling, strain panel (AID 1159580);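 also: tested at 20 µM; growth read once vehicle control cultures reached saturation at 30 °C; 1 = growth at the plate median or of vehicle wells; lower values mean less growth of the strain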
Conditions: S. cerevisiae deletion strains, growth OD

## O=C1CC[C@]23C=CC(=O)NCCCCNCCCNC(=O)/C=C/c4ccc(c2c4)O[C@@H]3C1
Locus YAL021C, strain ccr4, hits give low values
  normalized growth: 1.02
Locus YAL026C, strain drs2, hits give low values
  normalized growth: 1.04
Locus YAL030W, strain snc1, hits give low values
  normalized growth: 1.01
Locus YBL061C, strain skt5, hits give low values
  normalized growth: 1.02
Locus YBR009C, strain hhf1, hits give low values
  normalized growth: 1.03
Locus YBR021W, strain FUR4, hits give low values
  normalized growth: 0.999
Locus YBR023C, strain chs3, hits give low values
  normalized growth: 1.02
Locus YBR171W, strain sec66, hits give low values
  normalized growth: 1.01
Locus YBR229C, strain ROT2, hits give low values
  normalized growth: 1.01
Locus YBR231C, strain swc5, hits give low values
  normalized growth: 1.01
Locus YBR279W, strain paf1, hits give low values
  normalized growth: 1
Locus YCL011C, strain gbp2, hits give low values
  normalized growth: 1
Locus YCL016C, strain dcc1, hits give low values
  normalized growth: 1.03
Locus YCL029C, strain bik1, hits give low values
  normalized growth: 0.997
Locus YCL061C, strain MRC1, hits give low values
  normalized growth: 1
Locus YCL069W, strain vba3, hits give low values
  normalized growth: 1.01
Locus YCR088W, strain abp1, hits give low values
  normalized growth: 1.02
Locus YDL005C, strain med2, hits give low values
  normalized growth: 1.02
Locus YDL035C, strain GPR1, hits give low values
  normalized growth: 1.05
Locus YDL040C, strain nat1, hits give low values
  normalized growth: 1
Locus YDL074C, strain BRE1, hits give low values
  normalized growth: 1.05
Locus YDL101C, strain DUN1, hits give low values
  normalized growth: 1
Locus YDL134C, strain PPH21, hits give low values
  normalized growth: 0.954
Locus YDL185W, strain tfp1, hits give low values
  normalized growth: 0.993
Locus YDL192W, strain arf1, hits give low values
  normalized growth: 1.02
Locus YDR001C, strain nth1, hits give low values
  normalized growth: 1.01
Locus YDR069C, strain doa4, hits give low values
  normalized growth: 1.03
Locus YDR101C, strain arx1, hits give low values
  normalized growth: 0.997
Locus YDR137W, strain rgp1, hits give low values
  normalized growth: 0.993
Locus YDR150W, strain NUM1, hits give low values
  normalized growth: 1.01
Locus YDR159W, strain sac3, hits give low values
  normalized growth: 1.03
Locus YDR162C, strain NBP2, hits give low values
  normalized growth: 1.02
Locus YDR195W, strain ref2
  normalized growth: 1.02
Locus YDR297W, strain sur2, hits give low values
  normalized growth: 1.01
Locus YDR318W, strain mcm21, hits give low values
  normalized growth: 1.01
Locus YDR334W, strain swr1, hits give low values
  normalized growth: 1.01
Locus YDR335W, strain msn5, hits give low values
  normalized growth: 1.03
Locus YDR388W, hits give low values
  normalized growth: 0.993
Locus YDR392W, strain spt3, hits give low values
  normalized growth: 1.01
Locus YDR502C, strain sam2, hits give low values
  normalized growth: 0.963
Locus YEL003W, strain gim4, hits give low values
  normalized growth: 1.01
Locus YEL037C, strain rad23, hits give low values
  normalized growth: 1.02
Locus YEL061C, strain CIN8 (second series), hits give low values
  normalized growth: 1.01
Locus YEL061C, strain CIN8, hits give low values
  normalized growth: 1.01
Locus YER015W, strain faa2, hits give low values
  normalized growth: 1.01
Locus YER016W, strain bim1, hits give low values
  normalized growth: 1.02
Locus YER110C, hits give low values
  normalized growth: 0.981
Locus YER111C, strain swi4, hits give low values
  normalized growth: 1.01
Locus YER155C, strain BEM2 (second series), hits give low values
  normalized growth: 1.01
Locus YER155C, strain BEM2, hits give low values
  normalized growth: 1.01
Locus YER167W, strain BCK2, hits give low values
  normalized growth: 1.02
Locus YFR010W, strain ubp6, hits give low values
  normalized growth: 1.02
Locus YGL078C, strain dbp3, hits give low values
  normalized growth: 0.987
Locus YGL086W, strain mad1, hits give low values
  normalized growth: 0.99
Locus YGL167C, strain pmr1, hits give low values
  normalized growth: 1.03
Locus YGL173C, strain kem1, hits give low values
  normalized growth: 1.02
Locus YGL227W, strain vid30, hits give low values
  normalized growth: 1.02
Locus YGL240W, strain doc1, hits give low values
  normalized growth: 1.02
Locus YGL248W, strain PDE1, hits give low values
  normalized growth: 1
Locus YGL253W, strain hxk2, hits give low values
  normalized growth: 1.02
Locus YGR135W, strain pre9, hits give low values
  normalized growth: 0.951
Locus YGR252W, strain gcn5, hits give low values
  normalized growth: 0.903
Locus YHR013C, strain ard1, hits give low values
  normalized growth: 1.41 [resistant] (active)
Locus YHR027C, strain rpn1, hits give low values
  normalized growth: 1
Locus YHR030C, strain SLT2, hits give low values
  normalized growth: 1.05
Locus YHR079C, strain IRE1 (second series), hits give low values
  normalized growth: 0.995
Locus YHR079C, strain IRE1, hits give low values
  normalized growth: 1.04
Locus YHR094C, strain hxt1, hits give low values
  normalized growth: 0.993
Locus YHR129C, strain ARP1, hits give low values
  normalized growth: 1.01
Locus YHR142W, strain chs7, hits give low values
  normalized growth: 1.01
Locus YHR200W, strain rpn10, hits give low values
  normalized growth: 0.963
Locus YIL066C, strain RNR3, hits give low values
  normalized growth: 1.04
Locus YIL073C, strain SPO22, hits give low values
  normalized growth: 0.97
Locus YIL125W, strain kgd1, hits give low values
  normalized growth: 0.988
Locus YIR030C, strain dcg1, hits give low values
  normalized growth: 0.997
Locus YJL092W, strain hpr5, hits give low values
  normalized growth: 1.01
Locus YJL095W, strain BCK1 (second series), hits give low values
  normalized growth: 1.04
Locus YJL095W, strain BCK1, hits give low values
  normalized growth: 1.01 and 1.04
Locus YJL115W, strain asf1, hits give low values
  normalized growth: 1.02
Locus YJL129C, strain trk1, hits give low values
  normalized growth: 1.01
Locus YJL134W, strain LCB3, hits give low values
  normalized growth: 1.01
Locus YJL154C, strain vps35, hits give low values
  normalized growth: 1.01
Locus YJL164C, strain tpk1, hits give low values
  normalized growth: 0.974
Locus YJL166W, strain qcr8, hits give low values
  normalized growth: 1.04
Locus YJL168C, strain set2, hits give low values
  normalized growth: 1
Locus YJL187C, strain SWE1 (second series), hits give low values
  normalized growth: 0.99
Locus YJR043C, strain POL32, hits give low values
  normalized growth: 1.04
Locus YJR066W, strain TOR1, hits give low values
  normalized growth: 0.98
Locus YKL009W, strain mrt4, hits give low values
  normalized growth: 1.04
Locus YKL068W, hits give low values
  normalized growth: 0.993
Locus YKL085W, strain MDH1 (second series), hits give low values
  normalized growth: 0.997
Locus YKL085W, strain MDH1, hits give low values
  normalized growth: 0.997
Locus YKL160W, strain elf1, hits give low values
  normalized growth: 1.04
Locus YKR001C, strain vps1, hits give low values
  normalized growth: 0.977
Locus YKR026C, strain gcn3, hits give low values
  normalized growth: 1.01
Locus YKR091W, strain srl3, hits give low values
  normalized growth: 1.01
Locus YLL001W, strain dnm1, hits give low values
  normalized growth: 0.965
Locus YLL026W, hits give low values
  normalized growth: 1.01
Locus YLL041C, strain sdh2, hits give low values
  normalized growth: 1.01
Locus YLR027C, strain aat2, hits give low values
  normalized growth: 1.01
Locus YLR039C, strain RIC1, hits give low values
  normalized growth: 1.08
Locus YLR058C, strain SHM2, hits give low values
  normalized growth: 1.01
Locus YLR102C, strain apc9, hits give low values
  normalized growth: 0.985
Locus YLR113W, strain HOG1, hits give low values
  normalized growth: 0.962
Locus YLR221C, strain rsa3, hits give low values
  normalized growth: 1.01
Locus YLR258W, strain gsy2, hits give low values
  normalized growth: 1.01
Locus YLR262C, strain YPT6 (second series), hits give low values
  normalized growth: 1
Locus YLR268W, strain sec22, hits give low values
  normalized growth: 1.01
Locus YLR320W, strain mms22, hits give low values
  normalized growth: 1.04
Locus YLR330W, strain CHS5, hits give low values
  normalized growth: 1.01
Locus YLR342W, strain FKS1 (second series), hits give low values
  normalized growth: 1.04
Locus YLR342W, strain FKS1, hits give low values
  normalized growth: 1
Locus YLR357W, strain rsc2, hits give low values
  normalized growth: 1.01
Locus YLR370C, strain arc18, hits give low values
  normalized growth: 1.02
Locus YLR371W, strain rom2, hits give low values
  normalized growth: 1
Locus YLR384C, strain iki3, hits give low values
  normalized growth: 1
Locus YLR418C, strain cdc73, hits give low values
  normalized growth: 0.959
Locus YML016C, strain PPZ1, hits give low values
  normalized growth: 1.01
Locus YML032C, strain rad52, hits give low values
  normalized growth: 0.993
Locus YML120C, strain ndi1, hits give low values
  normalized growth: 0.993
Locus YML124C, strain tub3, hits give low values
  normalized growth: 0.988
Locus YMR058W, strain fet3, hits give low values
  normalized growth: 1.02
Locus YMR078C, strain ctf18, hits give low values
  normalized growth: 0.986
Locus YMR125W, strain sto1, hits give low values
  normalized growth: 1
Locus YMR129W, hits give low values
  normalized growth: 1
Locus YMR205C, strain PFK2, hits give low values
  normalized growth: 1.01
Locus YMR223W, strain ubp8, hits give low values
  normalized growth: 0.969
Locus YMR231W, strain pep5, hits give low values
  normalized growth: 1.02
Locus YMR307W, strain GAS1, hits give low values
  normalized growth: 1.05
Locus YNL067W, strain RPL9B, hits give low values
  normalized growth: 0.976
Locus YNL071W, strain lat1, hits give low values
  normalized growth: 1.02
Locus YNL153C, strain GIM3, hits give low values
  normalized growth: 0.996
Locus YNL183C, strain NPR1, hits give low values
  normalized growth: 0.99
Locus YNL209W, strain ssb2, hits give low values
  normalized growth: 1.01
Locus YNL233W, strain BNI4, hits give low values
  normalized growth: 0.998
Locus YNL248C, strain rpa49, hits give low values
  normalized growth: 1.03
Locus YNL250W, strain rad50, hits give low values
  normalized growth: 0.959
Locus YNL271C, strain bni1, hits give low values
  normalized growth: 0.999
Locus YNL298W, strain CLA4, hits give low values
  normalized growth: 0.997
Locus YNL307C, strain MCK1, hits give low values
  normalized growth: 0.983
Locus YNL322C, strain KRE1 (second series), hits give low values
  normalized growth: 1.01
Locus YNL322C, strain KRE1, hits give low values
  normalized growth: 1.01
Locus YNR049C, strain mso1, hits give low values
  normalized growth: 1.03
Locus YNR052C, strain pop2, hits give low values
  normalized growth: 0.972
Locus YOL006C, strain TOP1, hits give low values
  normalized growth: 1.09
Locus YOL012C, strain htz1
  normalized growth: 0.612
Locus YOL147C, strain pex11, hits give low values
  normalized growth: 0.99
Locus YOR001W, strain rrp6, hits give low values
  normalized growth: 1.03
Locus YOR061W, strain CKA2, hits give low values
  normalized growth: 1.02
Locus YOR069W, strain VPS5, hits give low values
  normalized growth: 1
Locus YOR070C, strain gyp1, hits give low values
  normalized growth: 1.02
Locus YOR080W, strain dia2, hits give low values
  normalized growth: 1.01
Locus YOR083W, strain WHI5, hits give low values
  normalized growth: 1.01
Locus YOR106W, strain vam3, hits give low values
  normalized growth: 1.01
Locus YOR136W, strain idh2, hits give low values
  normalized growth: 0.979
Locus YOR144C, strain elg1, hits give low values
  normalized growth: 0.987
Locus YOR184W, strain ser1, hits give low values
  normalized growth: 1.03
Locus YOR231W, strain MKK1, hits give low values
  normalized growth: 1.03
Locus YOR265W, strain rbl2, hits give low values
  normalized growth: 0.991
Locus YOR270C, strain vph1, hits give low values
  normalized growth: 1.07
Locus YOR290C, strain snf2, hits give low values
  normalized growth: 1.01
Locus YOR316C, strain cot1, hits give low values
  normalized growth: 0.984
Locus YPL051W, strain arl3, hits give low values
  normalized growth: 1.02
Locus YPL055C, strain LGE1, hits give low values
  normalized growth: 1.04
Locus YPL078C, strain atp4, hits give low values
  normalized growth: 1.01
Locus YPL106C, strain sse1, hits give low values
  normalized growth: 1.06
Locus YPL240C, strain hsp82, hits give low values
  normalized growth: 1.01
Locus YPL241C, strain CIN2, hits give low values
  normalized growth: 1.01
Locus YPL256C, strain CLN2, hits give low values
  normalized growth: 1.05
Locus YPR119W, strain clb2, hits give low values
  normalized growth: 0.992
Locus YPR141C, strain kar3, hits give low values
  normalized growth: 0.993
Locus YPR163C, strain tif3, hits give low values
  normalized growth: 0.99
Locus YPR167C, strain met16, hits give low values
  normalized growth: 0.985
Strain wtn01, hits give low values
  normalized growth: 0.99
